# TDP1 block – qHTS Assay for Inhibitors of Tyrosyl-DNA Phosphodiesterase (TDP1) | recombinant TDP1, AlphaScreen DNA substrate cleavage | Potency, µM (series often up to 130 µM), inactives show top-dose activity change, negative = inhibition, usual class: inhibitors | 350,000 tested, 0.28% active | AID 485290, 2010; note: potency is the fitted concentration of half-maximal effect; % is set by controls: 0 for no effect and ±100 for the full control effect; nearly all actives have a fitted effect of over 40% in size
# Target sequence (Q9NUW8 whole entry, looked up): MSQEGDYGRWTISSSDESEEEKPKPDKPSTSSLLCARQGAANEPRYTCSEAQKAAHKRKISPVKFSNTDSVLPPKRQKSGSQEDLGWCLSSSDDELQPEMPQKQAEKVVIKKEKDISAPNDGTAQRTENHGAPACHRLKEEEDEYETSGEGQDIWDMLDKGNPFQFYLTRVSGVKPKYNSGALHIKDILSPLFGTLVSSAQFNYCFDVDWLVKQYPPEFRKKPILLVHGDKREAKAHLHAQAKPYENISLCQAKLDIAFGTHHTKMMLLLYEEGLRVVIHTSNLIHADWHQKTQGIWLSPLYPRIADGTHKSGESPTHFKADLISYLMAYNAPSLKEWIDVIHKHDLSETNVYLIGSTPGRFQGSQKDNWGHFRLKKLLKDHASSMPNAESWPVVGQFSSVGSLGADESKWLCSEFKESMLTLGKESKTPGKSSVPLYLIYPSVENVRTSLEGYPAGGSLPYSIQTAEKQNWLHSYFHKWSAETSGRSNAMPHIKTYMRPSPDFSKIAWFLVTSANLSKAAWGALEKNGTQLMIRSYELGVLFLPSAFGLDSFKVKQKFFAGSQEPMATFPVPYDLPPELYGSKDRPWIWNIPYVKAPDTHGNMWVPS
#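 Recombinant E. coli-expressed Tdp1 (1 nM) preincubated with compound 15 min at RT, then 5'-biotin/3'-phosphotyrosine-FITC DNA substrate (15 nM) added for 5 min. AlphaScreen beads (10 ug/ml) added, 10 min RT; tyrosine-FITC cleavage read as signal loss.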
# TGFb SMAD3 inh – qHTS for Inhibitors of TGF-b; HepG2 CAGA-GFP TGF-b/SMAD3 reporter, GFP fluorescence, 18 h; TGF-beta stimulated, 500 pg/mL final; AID 588855, 2011; Potency, µM (doses to about 46.1 µM), without a hit: top-dose activity, negative = inhibition, actives largely listed as inhibitors; 410,000 tested, 1.2% active; note: potency is the fitted concentration of half-maximal effect; % is set by controls: 0 for no effect and ±100 for the full control effect; nearly all actives have a fitted effect of over 65% in size
#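 Smad-responsive CAGA-GFP expression was quantified in HEPG2 cells exposed to compounds and 500 pg/mL final TGF-beta for 18 h at 37 degrees C; unstimulated wells defined full inhibition.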
# DT40 TDP1 CPT – qHTS for Inhibitors of human tyrosyl-DNA phosphodiesterase 1 (TDP1): qHTS in cells in presence of CPT | chicken DT40 Tdp1-/-;hTDP1 cells + 20 nM CPT, ATP luminescence, 48 h | Potency, µM (series often up to 46.2 µM), for inactives: at the highest dose activity change, negative = growth inhibition, actives largely listed as inhibitors | 420,000 tested, 12% active; note: potency is the fitted concentration of half-maximal effect; % is set by controls: 0 for no effect and ±100 for the full control effect; nearly all actives have a fitted effect of over 55% in size
#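 Cell growth measured by CellTiter-Glo luminescence after a minimum 48 h, 37 C compound exposure with 20 nM CPT in Tdp1-knockout DT40 cells stably expressing hTDP1, seeded 400/well; qHTS titration format.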
# IL1B secr inh – qHTS for Inhibitors of Inflammasome Signaling: IL-1-beta AlphaLISA Primary Screen | activity change, % at 57.5 µM | 360,000 tested, 4.7% active | THP-1 LPS/ATP IL-1B secretion, AlphaLISA, 16 h; active compounds read low; in the data active = activity change below about -50%; inconclusive = mostly about -30% to -49%; note: % is set by controls: 0 for no effect and ±100 for the full control effect
#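 Secreted IL-1B measured by AlphaLISA bead assay after 16 h compound exposure of THP-1 cells; compounds (final up to 57.5 uM) added 1 h before LPS (250 ng/mL) and ATP (1.25 mM) stimulation; lower signal means less secretion.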
# DT40 TDP1 no CPT – qHTS for Inhibitors of human tyrosyl-DNA phosphodiesterase 1 (TDP1): qHTS in cells in absence of CPT; Potency, µM (top dose mostly 46.2 µM), for the others: top-dose activity change, negative = growth inhibition, hits mostly inhibitors; DT40 Tdp1-/- hTDP1 cells, no CPT, ATP luminescence, 48 h; 420,000 tested, 15% active; AID 686978, 2013; note: potency is the fitted concentration of half-maximal effect; % is set by controls: 0 for no effect and ±100 for the full control effect; nearly all actives have a fitted effect of over 55% in size
#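 Compound effects on proliferation are scored in DT40 Tdp1-/-;hTDP1 cells in the absence of CPT. ATP levels (CellTiter-Glo luminescence) are recorded after a ≥48 hr, 37 °C incubation.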
# HepG2 tox – qHTS for Inhibitors of TGF-b: Cytotox Counterscreen. HepG2 CAGA-GFP viability, ATP luminescence, 18 h. Potency, µM (doses to about 46.1 µM), without a hit: at the top dose activity change, negative = cytotoxicity, usual class: cytotoxic. 410,000 tested, 0.76% active. AID 588856, 2011; note: potency is the fitted concentration of half-maximal effect
#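 HepG2 CAGA-GFP cells (1000/well, DMEM with 1% FBS) received compound, then TGF-beta at 500 pg/mL final, and were incubated 18 hours at 37 degrees C. Viability was read by CellTiter-Glo luminescence. Media-only wells were set as complete cell-killing and DMSO as no toxicity.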
# An asterisk follows results filed as active; ? = inconclusive; nt = no result given; ! = not active in a repeat; [ ] = remark or other dose. The list is not random: actives were taken first. Their share in the collection is about 19%. Unless noted, calls come from the whole dose curve; as a rule, active = well fitted curve in the direction sought with a large enough effect; inconclusive = small, poorly fitted or top-dose-only effect, or another doubt; inactive = no such curve, though single readings can be large; an effect the other way counts as inactive or inconclusive.
SMILES,TDP1 block,TGFb SMAD3 inh,DT40 TDP1 CPT,IL1B secr inh,DT40 TDP1 no CPT,HepG2 tox
Cc1cccc(N2CCN(C(=O)CN3C(=O)C4CC=CCC4C3=O)CC2)c1C (stereo not given),-1.2%,-21.7%,-23.8%,19.5,?,-3.8%
CCN(C(=O)C(C)OC(=O)CCCNC(=O)c1ccc(Cl)cc1)c1ccccc1 (stereo not given),3.0%,-26.4%,?,-3.0,20.6µM*,-11.1%
O=C(Cc1coc2ccc3ccccc3c12)NCc1ccccc1,3.0%,-11.5%,?,13.3,?,-1.0%
COc1cc(Nc2ccc(S(=O)(=O)N3CCN(C)CC3)cc2[N+](=O)[O-])cc(OC)c1,-1.1%[0.505 µM],?,?,-28.6,?,10.7%
COCCNC(=O)CCSc1nc(-c2ccc(OC)cc2)cc(C(F)(F)F)n1,1.1%,0.0%,23.1µM*!,-8.5,20.6µM*,-14.6%
O=C(O)c1cccnc1C(=O)N1CCc2c([nH]c3ccccc23)C1C(F)(F)F (stereo not given),2.9%,1.6%,11.8%,7.6,1.0%,-4.9%
Cc1ccccc1Nc1cc(C(=O)NCC2CCCO2)c2ccccc2n1 (stereo not given),3.6%,-0.2%,18.4µM*,17.2,?,-10.8%
O=C(Nc1cccc(Br)c1)N1CCN2CCCCC2C1 (stereo not given),0.0%,-2.9%,0.0%,nt,?,-7.5%
Cc1ccc(OCC(=O)Nc2ccc(C)c(F)c2)c([N+](=O)[O-])n1,-3.7%,2.6%,-11.1%,-0.2,-21.1%,1.2%
Cc1cc(C)c(S(=O)(=O)N2CCN(C(=O)c3cc4ccccc4oc3=O)CC2)c(C)c1,1.2%,-4.0%,20.6µM*,-17.4,?,-7.6%
O=C(NCc1ccc(Cl)cc1)C1CCN(c2ncnc3c2nc2n3CCCCC2)CC1,2.5%,-2.7%,1.0%,nt,-2.4%,6.1%
Cc1ccccc1C(=O)N1CCc2cc(-c3nc(NC(=O)Cc4ccc5c(c4)OCO5)sc3C)ccc21,0.0%,?,7.31µM*,?,6.51µM*,-24.6%
O=C(CN1C(=O)S/C(=C/c2ccncc2)C1=O)Nc1ccccc1,6.3%,-2.6%,23.1µM*,-15.7,?,-13.4%
COc1ccc(NS(=O)(=O)c2cc(OC)ccc2NC(=O)c2cc(C)oc2C)cc1,2.1%,-0.7%,5.17µM*,41.4,2.59µM*,-15.8%
CCN1CCCC1CNC(=O)CN(C)S(=O)(=O)c1ccc(Cl)cc1 (stereo not given),8.0%,1.5%,7.7%,5.3,-1.8%,-0.4%
NCCNCCN,3.0%,nt,17.2%,nt,3.1%,nt
O=S1(=O)N=C(N/N=C/C=C/c2ccccc2)c2ccccc21,6.9%,-20.5%,?,-4.2,5.8µM*,-24.9%
CC(=O)O/N=C1\C(=O)N(Cc2ccc(C)cc2)c2ccccc21,8.8%,0.0%,-10.7%,-93.6*,?,-16.1%
CN(C)CC(C)(C)CNC(=O)c1cnn(-c2nccc(-c3ccc4c(c3)OCO4)n2)c1-c1ccco1,nt,nt,-19.9%[9.04 µM],nt,?,nt
COc1ccc2c(C)nc(Nc3nc(C)c(C)c(=O)[nH]3)nc2c1,5.1%,0.0%,4.61µM*,-99.7*,2.91µM*,-11.7%
O=C(c1ccc(F)cc1)N1CCC(C(=O)N(Cc2ccccc2)c2ccccc2)CC1,-0.6%,-29.1%,23.1µM*,-1.7,18.4µM*,-31.2%
CC1=NN(c2nc(-c3ccccc3)cs2)C(=O)C1N=Nc1ccccc1 (stereo not given),2.7%,-8.2%,?,2.5,14.6µM*,-19.6%
Cc1nc(-c2ccc(Cl)cc2)sc1CCNC(=O)c1ccco1,5.3%,?,20.6µM*,nt,18.4µM*,-21.1%
CC(C)(C)NC(=O)C(c1ccnc2ccccc12)n1c(=O)c(-c2ccccc2)nc2ccccc21 (stereo not given),nt,nt,-27.4%,11.6,-24.0%,nt
Cc1cc(C)cc(OCC(=O)N(Cc2ccc(N(C)C)cc2)C2CCS(=O)(=O)C2)c1 (stereo not given),nt,20.5%,2.9%,-16.5,-24.8%,-2.3%
SMILES,TDP1 block,TGFb SMAD3 inh,DT40 TDP1 CPT,IL1B secr inh,DT40 TDP1 no CPT,HepG2 tox
COc1cccc(-c2nn(C)c3sc(C(=O)N4CCN(c5cccc(C(F)(F)F)c5)CC4)cc23)c1,-2.3%,-15.0%,16.4µM*,nt,25.9µM*,-3.3%
CC1CCCN(S(=O)(=O)c2ccc(NC(=O)C3CCN(C(=O)C(C)(C)C)CC3)cc2)C1 (stereo not given),2.5%,-15.4%,?,6.5,?,-20.1%
COC(=O)[C@]12CCCCC=C1N(Cc1cccc3ccccc13)C(=O)[C@H](CC(=O)N1CCN(C(=O)C3CC3)CC1)C2,nt,nt,?,6.2,20.6µM*,nt
Cc1cc(-c2nnc(CSc3nnc(NC(=O)c4ccc(C(C)(C)C)cc4)s3)o2)ccc1[N+](=O)[O-],nt,14.1%,?,0.0,20.6µM*,-0.2%
COc1ncc2ncc(=O)n(CCc3ccccc3)c2n1,nt,nt,-26.5%,nt,-15.1%,nt
CCOC(=O)c1c(C)[nH]c(C)c1S(=O)(=O)N(C)CC(=O)Nc1cccc(C)c1,3.5%,-14.8%,-26.2%,17.2,-13.6%,-17.2%
COc1ccccc1C(=O)Nc1nnc(SCc2cc(=O)c3ccccc3[nH]2)s1,nt,?,14.6µM*,nt,14.6µM*,-62.4%
C(=NN1CCCCCC1)c1ccc2c(c1)OCO2,nt,8.4%,4.7%,-16.5,-9.4%,-3.5%
Cc1cc(/C=C2\C(=O)NN(c3ccccc3)C2=O)c(C)n1-c1ccccc1O,nt,?,?,0.0,14.6µM*,-34.1%
